# Values joined by “and” are separate entries in the source; they are usually repeats but may differ in a detail not shown here. Equal entries are not always repeated. A number with no mark means an inactive call. Results filed as inconclusive are left out. A call without a number means that no potency is given here. Active and inactive are the calls of the source. Unless noted, calls follow the shape of the dose curve; as a rule, active = well fitted curve in the direction sought with a large enough effect; inconclusive = small, poorly fitted or top-dose-only effect, or another doubt; inactive = no such curve, though single readings can be large; an effect the other way counts as inactive or inconclusive.
# Experiments:
# [1] = MultiTox-Fluor Cytotoxicity Assay - LYMP1-001 - Live Cells (AID 947)
# [2] = MultiTox-Fluor Cytotoxicity Assay - LYMP1-002 - Dead Cells (AID 960); also: nearly all actives have a fitted effect of over 60% in size
# In short: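 LYMP1-002 cells 2500/well; 5 hr 37 C pre-incubation; compound 16 hr 37 C; MultiTox-Fluor reagent 60 min RT; dead-cell fluor Ex/Em 485/520. Norm. to DMSO (0%) vs 15 uM tetraoctylammonium bromide (100%); Hill AC50.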
# [3] = Cell Viability - LYMP2-009 (AID 968);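 also: series mostly up to about 92 µM; cells exposed to compound for 24 h at 37 °C; nearly all actives have a fitted effect of over 55% in size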
# [4] = Cell Viability - LYMP2-024 (AID 988); also: nearly all actives have a fitted effect of over 60% in size
# In short: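 Steps: seed 2500 cells/well, 5 hr 37 C; add compound, 24 hr 37 C; add CellTiter-Glo, 30 min room temperature; read luminescence. AC50 derived by Hill modelling of concentration-dependent ATP loss.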
# [5] = biological target: Estrogen receptor (Homo sapiens) (UniProt P03372); experiment: qHTS assay for small molecule antagonists of estrogen receptor alpha signaling (AID 588513; active = well fitted curve in the direction sought with a large enough effect in the signal ratio, with a control signal flat, not every such curve was filed as active; the % refers to the signal ratio)
# In short: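 Fluorescence from CCF4 substrate after 2 h at room temperature gave reporter activity; cells had been exposed to compound and 0.5nM 17-beta-estradiol for 18 h at 37 C. Hill-equation fitting yielded IC50 and maximal response.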
# [6] = biological target: Estrogen receptor (Homo sapiens) (UniProt P03372); experiment: qHTS assay for small molecule agonists of estrogen receptor alpha signaling (AID 588514; calls by dose curve; also: nearly all actives have a fitted effect of over 70% in size; also: potency is read from the fitted curve at half-maximal effect)
# In short: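 Cells were plated at 5000/well, incubated 4 hrs at 37 C, dosed with compound titration series, incubated 18 hrs at 37 C, loaded with CCF4 dye for 2 hrs at RT, then fluorescence was read.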
# [7] = biological target: Bile acid receptor (Homo sapiens) (UniProt Q96RI1); experiment: qHTS assay for small molecule agonists of farnesoid X receptor signaling (AID 588527; calls by dose curve; also: series mostly up to about 77 µM); conditions: HEK293T FXR-UAS-bla, beta-lactamase ratio, 16 h; hits give high values
# In short: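 FXR-UAS-bla HEK293T, 10% dialyzed FBS; cpds up to 92 uM titration, 16 h 37 C; CCF4 dye 2 h RT; fluorescence. Normalized to chenodeoxycholic acid 100 uM (100%) and DMSO (0%); Hill fit gives EC50, efficacy.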
# [8] = biological target: Glucocorticoid receptor (Homo sapiens) (UniProt P04150); experiment: qHTS assay for small molecule antagonists of glucocorticoid receptor signaling (AID 588533; active = well fitted inhibition curve with a large enough effect in the signal ratio, with a control signal flat, not every such curve was filed as active; the % refers to the signal ratio;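 also: cells stimulated with 2 nM dexamethasone as agonist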)
# In short: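 Antagonist-mode qHTS: compound titrations added to GRE-bla HeLa cells, then dexamethasone 2 nM final; 18 h, 37 C. CCF4 FRET fluorescence normalized to dexamethasone and DMSO; IC50 from Hill fit.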
# [9] = biological target: Peroxisome proliferator-activated receptor delta (Homo sapiens) (UniProt Q03181); experiment: qHTS assay for small molecule agonists of peroxisome proliferator-activated receptor delta signaling (AID 588534; calls by dose curve)
# In short: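 Fluorescence from CCF4 substrate cleavage by beta-lactamase reporter, read 2 hrs at RT, measured agonist activity. Compounds were tested with 18 hrs exposure at 37 C. Concentration-response data fitted to Hill equation.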
# [10] = biological target: Peroxisome proliferator-activated receptor gamma (Homo sapiens) (UniProt P37231); experiment: qHTS assay for small molecule agonists of peroxisome proliferator-activated receptor gamma signaling (AID 588536; active = well fitted curve in the direction sought with a large enough effect in the signal ratio, with a control signal flat, not every such curve was filed as active; the % refers to the signal ratio)
# In short: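 PPAR-gamma-UAS-bla HEK293 cells in medium with 1% charcoal/dextran-treated FBS were exposed to compounds for 16 h at 37 C. Beta-lactamase activity was read with CCF4 substrate (405 nm excitation, 460/530 nm emission).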
# [11] = biological target: Thyroid hormone receptor beta (Homo sapiens) (UniProt P10828); experiment: qHTS assay for small molecule agonists of thyroid hormone receptor beta signaling (AID 588545; calls by dose curve)
# In short: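 Agonist-mode beta-lactamase reporter assay, HEK 293 cells, 2% charcoal/dextran FBS; cells plated 4 hrs, compound 18 hrs at 37 C, CCF4 2 hrs RT. Normalized to 10 nM T3 (100%) and DMSO (0%); Hill fit gives EC50, efficacy.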
# [12] = biological target: Thyroid hormone receptor beta (Homo sapiens) (UniProt P10828); experiment: qHTS assay for small molecule antagonists of thyroid hormone receptor beta signaling (AID 588547; active = well fitted inhibition curve with a large enough effect in the signal ratio, with a control signal flat, not every such curve was filed as active; the % refers to the signal ratio;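 also: cells stimulated with 0.4 nM T3 agonist during compound exposure; series mostly up to about 77 µM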); conditions: TR-UAS-bla HEK293, beta-lactamase ratio, antagonist mode, 18 h
# In short: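 TR-UAS-bla GripTite HEK293 cells in 2% charcoal/dextran FBS medium were preincubated 4 h at 37 C, given compound (0.59 nM to 92 uM) plus 0.4 nM T3 (final) for 18 h, then CCF4 for 2 h at RT; Hill fit gave IC50.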
# [13] = biological target: Voltage-gated inwardly rectifying potassium channel KCNH2 (Homo sapiens) (UniProt Q12809); experiment: qHTS Assay for Small Molecule Inhibitors of the Human hERG Channel Activity (AID 588834);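 also: top concentration of the series differs between compounds; lower thallium flux fluorescence means stronger hERG block; nearly all actives have a fitted effect of over 50% in size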
# In short: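 hERG-BacMam U2OS, 2000 cells/well; 0.7X FluxOR loading 1 hr RT dark; cpd ~10 min 37 °C; stim buffer; FDSS fluorescence 2 min @ 1 s; AC50 Hill fit.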
# [14] = qHTS assay for small molecule activators of the p53 signaling pathway (AID 651743; active = well fitted activation curve with a large enough effect in the signal ratio, not every such curve was filed as active; the % refers to the signal ratio; also: series mostly up to about 92 µM); conditions: HCT-116 p53RE-bla, beta-lactamase FRET ratio, 16 h; activation: hits give high values
# In short: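 Cell-based beta-lactamase reporter (p53 response elements, HCT-116 background). After a 5-hour preincubation, cells received compound for 16 hours at 37 C; substrate development ran 2 hours at room temperature.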
# [15] = qHTS assay for environmental chemicals that activate the Aryl hydrocarbon Receptor (AhR) signaling pathway (AID 651777); conditions: 1A2-DRE human hepatoma cells, luciferase, 24 h; activation: hits give high values; also: nearly all actives have a fitted effect of over 15% in size
# In short: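 Concentration–response screening used 1,200 1A2-DRE cells per well, 24 hr compound exposure (37 C, 5% CO2), and One-Glo luminescence as the AhR-driven CYP1A2 reporter signal.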
# [16] = biological target: Nuclear receptor ROR-gamma (Homo sapiens) (UniProt P51449); experiment: qHTS assay for small molecule antagonists of the retinoid-related orphan receptor gamma (ROR-gamma) signaling pathway (AID 651802);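 also: CHO cells with doxycycline-induced ROR-gamma expression; luciferase reporter luminescence driven by ROR response element; series mostly up to about 92 µM; nearly all actives have a fitted effect of over 60% in size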
# In short: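 CHO, TET-inducible ROR + RORE-LUC reporter, 1536-well qHTS. Compound pinned, doxycycline added, 16hr 37C/5% CO2. ONE-Glo, 30 min RT, luminescence; signal drop scored as antagonism.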
# [17] = biological target: Nuclear receptor subfamily 1 group I member 2 (Rattus norvegicus) (UniProt Q9R1A7); experiment: qHTS assay for small molecule activators of the rat pregnane X receptor (rPXR) signaling pathway (AID 651751; call rule not given here); conditions: rPXR reporter cells, luciferase (One-Glo), 24 h
# [18] = qHTS assay for small molecule activators of the human pregnane X receptor (PXR) signaling pathway (AID 720659; call rule not given here)
# [19] = qHTS assay for small molecule agonists of the antioxidant response element (ARE) signaling pathway (AID 651741; active = well fitted activation curve with a large enough effect in the signal ratio; the % refers to the signal ratio; also: potency is read from the fitted curve at half-maximal effect)
# In short: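 Compounds in DMSO are pinned onto HepG2 ARE-bla cells (2,000/well) that were preincubated 5 h; plates stay 16 h at 37 C, then beta-lactamase activity is detected with LiveBLAzer B/G substrate by fluorescence.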
# [20] = biological target: Vitamin D3 receptor (Homo sapiens) (UniProt P11473); experiment: qHTS assay for small molecule agonists of vitamin D receptor signaling (AID 588543; calls by dose curve)
# In short: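 Reporter cells (HEK293T, VDR-UAS-bla) were seeded in medium with 2% charcoal-stripped serum and incubated 5 h, then compounds in concentration series were added for 16 h at 37 °C. Stimulation was scaled between DMSO basal and 50 nM 1α,25-dihydroxyvitamin D3.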
# Voltage-gated inwardly rectifying potassium channel KCNH2 (Homo sapiens), sequence (Q12809 whole entry, looked up): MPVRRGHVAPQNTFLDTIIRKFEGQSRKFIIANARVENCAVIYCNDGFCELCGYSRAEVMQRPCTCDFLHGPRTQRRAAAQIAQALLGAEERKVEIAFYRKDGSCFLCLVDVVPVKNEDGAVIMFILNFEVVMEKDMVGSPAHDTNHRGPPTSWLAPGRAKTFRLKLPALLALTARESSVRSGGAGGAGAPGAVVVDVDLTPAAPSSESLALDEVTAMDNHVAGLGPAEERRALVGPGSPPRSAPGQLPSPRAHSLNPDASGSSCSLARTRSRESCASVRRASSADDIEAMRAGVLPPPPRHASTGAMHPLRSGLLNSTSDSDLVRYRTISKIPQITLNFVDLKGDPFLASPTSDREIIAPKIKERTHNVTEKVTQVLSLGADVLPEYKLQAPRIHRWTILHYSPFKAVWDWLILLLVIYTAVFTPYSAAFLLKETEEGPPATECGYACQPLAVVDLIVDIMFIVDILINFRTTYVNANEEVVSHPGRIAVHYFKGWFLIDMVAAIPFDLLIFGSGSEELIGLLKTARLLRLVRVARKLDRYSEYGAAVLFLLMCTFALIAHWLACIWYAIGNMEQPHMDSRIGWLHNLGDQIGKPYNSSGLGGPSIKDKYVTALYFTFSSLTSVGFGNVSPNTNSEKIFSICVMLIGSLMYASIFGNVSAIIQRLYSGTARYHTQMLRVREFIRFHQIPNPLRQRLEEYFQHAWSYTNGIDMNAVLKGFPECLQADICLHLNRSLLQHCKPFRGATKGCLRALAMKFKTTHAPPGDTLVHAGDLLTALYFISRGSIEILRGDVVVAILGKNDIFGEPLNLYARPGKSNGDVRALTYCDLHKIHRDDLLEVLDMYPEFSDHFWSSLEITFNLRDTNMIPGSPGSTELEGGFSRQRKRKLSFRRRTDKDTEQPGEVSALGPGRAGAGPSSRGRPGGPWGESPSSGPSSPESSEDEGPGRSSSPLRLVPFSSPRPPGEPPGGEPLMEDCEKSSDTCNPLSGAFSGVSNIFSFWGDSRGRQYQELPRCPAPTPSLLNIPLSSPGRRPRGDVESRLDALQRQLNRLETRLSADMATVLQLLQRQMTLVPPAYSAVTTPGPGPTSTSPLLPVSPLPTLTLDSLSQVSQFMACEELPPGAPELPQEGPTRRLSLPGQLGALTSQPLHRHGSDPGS
# Bile acid receptor (Homo sapiens), sequence (Q96RI1 whole entry, looked up): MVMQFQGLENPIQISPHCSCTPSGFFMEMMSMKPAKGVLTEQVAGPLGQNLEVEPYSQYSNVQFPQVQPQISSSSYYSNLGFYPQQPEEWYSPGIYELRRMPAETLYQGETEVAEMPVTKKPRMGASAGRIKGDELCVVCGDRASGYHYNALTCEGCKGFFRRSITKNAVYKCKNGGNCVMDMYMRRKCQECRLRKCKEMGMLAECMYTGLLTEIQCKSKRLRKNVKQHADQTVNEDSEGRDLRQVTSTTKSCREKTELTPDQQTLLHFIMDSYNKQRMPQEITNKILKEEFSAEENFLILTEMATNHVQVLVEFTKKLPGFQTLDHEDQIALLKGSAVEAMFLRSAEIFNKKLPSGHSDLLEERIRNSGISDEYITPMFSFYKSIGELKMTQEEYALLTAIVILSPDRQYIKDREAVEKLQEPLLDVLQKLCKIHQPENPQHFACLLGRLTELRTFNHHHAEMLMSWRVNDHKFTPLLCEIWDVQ
# Glucocorticoid receptor (Homo sapiens), sequence (P04150 whole entry, looked up): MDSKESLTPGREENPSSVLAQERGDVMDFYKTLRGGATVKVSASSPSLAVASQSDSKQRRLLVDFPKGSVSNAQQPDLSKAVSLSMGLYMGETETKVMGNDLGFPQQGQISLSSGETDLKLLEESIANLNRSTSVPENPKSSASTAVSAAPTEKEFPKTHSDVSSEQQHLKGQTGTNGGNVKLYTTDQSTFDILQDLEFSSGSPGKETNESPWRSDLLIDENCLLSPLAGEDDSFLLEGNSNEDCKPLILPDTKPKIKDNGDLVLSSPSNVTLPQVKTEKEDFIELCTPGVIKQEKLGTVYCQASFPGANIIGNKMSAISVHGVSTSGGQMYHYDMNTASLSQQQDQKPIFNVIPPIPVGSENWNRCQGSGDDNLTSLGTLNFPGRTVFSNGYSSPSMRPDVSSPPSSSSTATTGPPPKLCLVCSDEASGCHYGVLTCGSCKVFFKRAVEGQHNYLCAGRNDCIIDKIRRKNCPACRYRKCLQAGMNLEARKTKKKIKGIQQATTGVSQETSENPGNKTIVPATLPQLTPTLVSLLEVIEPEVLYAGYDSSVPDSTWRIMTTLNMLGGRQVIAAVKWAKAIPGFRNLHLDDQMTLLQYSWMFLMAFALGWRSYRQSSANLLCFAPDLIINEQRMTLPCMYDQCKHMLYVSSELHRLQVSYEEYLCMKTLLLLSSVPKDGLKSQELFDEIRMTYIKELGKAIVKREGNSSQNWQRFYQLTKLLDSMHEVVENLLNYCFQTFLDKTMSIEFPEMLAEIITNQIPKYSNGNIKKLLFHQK
# Thyroid hormone receptor beta (Homo sapiens), sequence (P10828 whole entry, looked up): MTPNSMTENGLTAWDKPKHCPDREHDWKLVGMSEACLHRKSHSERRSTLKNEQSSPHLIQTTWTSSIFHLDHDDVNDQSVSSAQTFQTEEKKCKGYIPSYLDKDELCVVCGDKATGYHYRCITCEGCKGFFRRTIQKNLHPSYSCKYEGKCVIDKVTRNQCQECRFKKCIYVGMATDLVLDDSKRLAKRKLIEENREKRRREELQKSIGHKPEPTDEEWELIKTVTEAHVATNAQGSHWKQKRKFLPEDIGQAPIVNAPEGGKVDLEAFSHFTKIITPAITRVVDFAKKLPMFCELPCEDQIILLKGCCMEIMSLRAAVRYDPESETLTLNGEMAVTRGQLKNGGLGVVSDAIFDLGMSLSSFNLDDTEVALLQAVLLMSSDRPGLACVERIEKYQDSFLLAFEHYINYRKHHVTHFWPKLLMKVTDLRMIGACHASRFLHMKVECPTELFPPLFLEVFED
# Nuclear receptor ROR-gamma (Homo sapiens), sequence (P51449 whole entry, looked up): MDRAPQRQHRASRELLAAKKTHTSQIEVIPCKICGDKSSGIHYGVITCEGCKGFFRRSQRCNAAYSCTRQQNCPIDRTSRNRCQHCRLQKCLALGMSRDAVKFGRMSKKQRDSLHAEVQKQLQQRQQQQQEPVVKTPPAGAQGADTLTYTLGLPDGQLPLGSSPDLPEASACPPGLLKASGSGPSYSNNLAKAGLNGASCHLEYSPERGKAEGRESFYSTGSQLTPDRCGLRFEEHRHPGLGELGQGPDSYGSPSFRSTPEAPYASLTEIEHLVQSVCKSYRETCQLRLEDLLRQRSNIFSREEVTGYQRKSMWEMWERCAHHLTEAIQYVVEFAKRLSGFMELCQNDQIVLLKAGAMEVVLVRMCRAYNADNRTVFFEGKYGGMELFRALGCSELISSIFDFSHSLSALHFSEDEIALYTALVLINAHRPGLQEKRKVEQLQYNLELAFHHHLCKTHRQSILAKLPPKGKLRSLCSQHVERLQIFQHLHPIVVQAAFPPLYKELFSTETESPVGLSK
# Peroxisome proliferator-activated receptor delta (Homo sapiens), sequence (Q03181 whole entry, looked up): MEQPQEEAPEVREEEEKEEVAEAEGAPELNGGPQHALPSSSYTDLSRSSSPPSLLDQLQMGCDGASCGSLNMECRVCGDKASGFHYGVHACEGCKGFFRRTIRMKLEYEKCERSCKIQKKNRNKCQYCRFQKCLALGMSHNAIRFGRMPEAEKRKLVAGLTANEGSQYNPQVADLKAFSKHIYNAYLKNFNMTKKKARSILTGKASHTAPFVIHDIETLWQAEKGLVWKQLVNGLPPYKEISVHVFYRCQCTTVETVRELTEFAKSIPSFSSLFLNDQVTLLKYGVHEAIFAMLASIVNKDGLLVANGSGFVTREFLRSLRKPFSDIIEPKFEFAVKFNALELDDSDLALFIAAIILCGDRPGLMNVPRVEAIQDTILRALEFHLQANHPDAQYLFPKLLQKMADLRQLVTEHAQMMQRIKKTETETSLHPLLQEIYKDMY
# Nuclear receptor subfamily 1 group I member 2 (Rattus norvegicus), sequence (Q9R1A7 whole entry, looked up): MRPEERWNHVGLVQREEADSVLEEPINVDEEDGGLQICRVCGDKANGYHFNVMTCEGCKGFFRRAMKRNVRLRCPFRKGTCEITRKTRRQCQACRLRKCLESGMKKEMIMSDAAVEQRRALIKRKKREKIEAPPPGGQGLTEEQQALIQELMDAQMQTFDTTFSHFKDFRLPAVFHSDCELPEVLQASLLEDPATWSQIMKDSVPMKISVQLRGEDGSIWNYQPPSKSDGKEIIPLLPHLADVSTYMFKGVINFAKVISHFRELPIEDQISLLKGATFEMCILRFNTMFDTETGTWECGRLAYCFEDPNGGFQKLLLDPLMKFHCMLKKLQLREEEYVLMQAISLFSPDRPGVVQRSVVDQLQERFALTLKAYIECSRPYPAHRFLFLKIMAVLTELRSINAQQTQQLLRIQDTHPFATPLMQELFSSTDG
# Peroxisome proliferator-activated receptor gamma (Homo sapiens), sequence (P37231 whole entry, looked up): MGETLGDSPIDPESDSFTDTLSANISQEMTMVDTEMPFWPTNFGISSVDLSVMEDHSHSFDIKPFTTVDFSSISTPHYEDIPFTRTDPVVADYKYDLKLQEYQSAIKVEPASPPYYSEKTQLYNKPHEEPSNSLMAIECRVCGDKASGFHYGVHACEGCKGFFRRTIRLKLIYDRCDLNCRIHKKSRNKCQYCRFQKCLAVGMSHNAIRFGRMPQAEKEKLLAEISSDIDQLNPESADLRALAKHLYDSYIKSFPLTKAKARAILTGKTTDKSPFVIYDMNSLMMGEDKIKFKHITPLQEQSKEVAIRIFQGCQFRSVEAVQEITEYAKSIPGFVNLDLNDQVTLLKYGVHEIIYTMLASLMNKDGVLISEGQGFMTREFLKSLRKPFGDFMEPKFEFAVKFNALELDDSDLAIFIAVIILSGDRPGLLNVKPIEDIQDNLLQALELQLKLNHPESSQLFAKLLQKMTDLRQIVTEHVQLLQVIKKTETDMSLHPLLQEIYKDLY
SMILES,Potency [1],Potency [2],Potency [3],Potency [4],Potency [5],Potency [6],activation [7],Potency [8],outcome [9],outcome [10],outcome [11],activity change % (negative = inhibition) [12],Potency [13],activation [14],activation [15],Potency [16],max response [17],outcome [18],Potency [19],outcome [20]
CCCCCCCC(=O)Cl,inactive,inactive,inactive,inactive,inactive,inactive,0.289%,inactive,inactive,inactive,inactive,11.9%,inactive,-1.82%,-0.601%,inactive,5.82%,inactive,,
Cc1ccc(O)c(C)c1,inactive,inactive,inactive,inactive,inactive,inactive,,inactive,inactive,inactive,inactive,2.23% and -13.2% and -16.1%,inactive,-2.98% and 8.45% and 2.43%,-0.285% and -2.95% and -1.2%,inactive,-2.91% and 1.12% and -5.05%,,398 µM (active),
c1ccc(OP(Oc2ccccc2)Oc2ccccc2)cc1,inactive,inactive,inactive,inactive,inactive,inactive,,inactive,,inactive,inactive,5.76%,inactive,-2.41% and -6.19%,0.234% and -1.88%,inactive,0.576% and -1.05%,inactive,,inactive
CCCCOCCOP(=O)(OCCOCCCC)OCCOCCCC,inactive,inactive,inactive,inactive,inactive,inactive,,inactive,inactive,inactive,inactive,-2.2% and -9.56%,,-1.25% and 0.739%,,,,,,inactive
C1CCC2CCCCC2C1 (centres undefined),inactive,inactive,inactive,inactive,inactive,inactive,-3.01%,inactive,inactive,inactive,inactive,10.1%,inactive,-0.562%,-0.339%,inactive,1.72%,inactive,,inactive
C=C(C)C#N,inactive,inactive,,,inactive,35.5 µM (active),0.805% and -0.908%,,inactive,,inactive,-13.7% and -1.19%,inactive,-0.28% and -1.48%,-0.895% and 0.596%,inactive,2.68% and -1.1%,inactive,,inactive
C=CC(N)=O,inactive,inactive,inactive,inactive,inactive,,,inactive,inactive,,,,,-1.86% and -1.05% and 3.38%,0.655% and -0.766% and 0.336%,inactive,2.43% and 2.67% and -1.89%,inactive,inactive,inactive
C=C(C)C(=O)OCC1CO1 (centres undefined),inactive,inactive,inactive,inactive,inactive,inactive,-3.45%,inactive,inactive,inactive,inactive,6.72%,inactive,-0.637%,0.578%,inactive,-2.46%,inactive,,inactive
Cc1cccc([N+](=O)[O-])c1,inactive,inactive,inactive,inactive,inactive,inactive,-1.63% and -0.0408%,inactive,inactive,inactive,,,inactive,-0.671%,-1.15% and 1.37%,,,,inactive,inactive
ClC(Cl)=C(Cl)C(Cl)=C(Cl)Cl,inactive,inactive,,,inactive,inactive,,inactive,inactive,inactive,inactive,-2.4%,inactive,,-0.54% and -2.12%,inactive,2.24% and -2.02%,inactive,inactive,
O=[N+]([O-])c1ccc(Cl)c(Cl)c1,inactive,inactive,inactive,inactive,inactive,inactive,1.09%,inactive,inactive,inactive,inactive,-4.24%,inactive,,0.165%,inactive,0.633%,inactive,,inactive
N#CCCCl,inactive,inactive,inactive,inactive,,,,inactive,,,inactive,-2.7% and 7.92%,inactive,-0.742% and -1.01%,,inactive,-4.29% and -2.84%,inactive,inactive,inactive
CC(C)(C)OO,inactive,inactive,inactive,inactive,,,,,inactive,inactive,inactive,4.81% and -2.74%,inactive,0.296%,-0.688% and -2.1%,inactive,1.05% and -0.992%,inactive,inactive,inactive
Brc1ccc(Oc2cc(Br)c(Br)cc2Br)c(Br)c1,inactive,inactive,inactive,inactive,inactive,inactive,0.173% and 5.65%,,inactive,,inactive,8.45% and -8.42%,inactive,-4.19%,5.38% and 0.601% and 5.34%,,,,,inactive
Brc1ccccc1,,inactive,inactive,inactive,inactive,inactive,,inactive,inactive,inactive,inactive,-13.6% and -17.2%,inactive,-1.82% and -1.95%,-1.29% and 1.99%,inactive,0.981% and 1.34%,inactive,,inactive
O=C=NC1CCCCC1,inactive,inactive,inactive,inactive,inactive,inactive,-4.4% and -2.88%,inactive,inactive,inactive,inactive,-8.25% and 2.05%,inactive,-1.8% and -1.61%,2.61% and 5.17%,inactive,,inactive,inactive,inactive
CCN(CC)c1ccccc1,inactive,inactive,inactive,inactive,inactive,inactive,-2.77%,inactive,,inactive,inactive,-7.69%,inactive,0.724%,-0.415%,inactive,-0.145%,inactive,inactive,inactive
Clc1nc(Cl)nc(Cl)n1,inactive,inactive,inactive,inactive,inactive,inactive,,inactive,inactive,inactive,inactive,-1.04%,inactive,-4.73% and -1.27%,1.36% and 0.55%,inactive,-1.06% and -1.98%,,inactive,inactive
CCCSC(=O)Cl,inactive,inactive,inactive,inactive,inactive,inactive,0.0371%,inactive,inactive,inactive,inactive,-14.3%,inactive,-3.85%,-0.385%,inactive,-3.99%,inactive,inactive,inactive
OCC1CO1 (centres undefined),inactive,inactive,inactive,inactive,inactive,inactive,-2.37% and -0.462%,inactive,inactive,inactive,inactive,-4.57% and 15.9%,inactive,-2.94% and 1.37%,-0.664% and -1.74%,inactive,-4.01% and -4.87%,inactive,inactive,inactive
O=NN(CCO)CCO,,inactive,inactive,inactive,inactive,inactive,3.77%,inactive,,inactive,inactive,-10.8%,,-2.59%,-0.118%,inactive,3.2%,inactive,inactive,inactive
